PubChem BioAssay AID1159580 (chemical genetic matrix, 2015)
The whole screen tested about 5,500 compounds, of which about 2,000 (36%) were called active. Another 18% or so got no clear call; they are omitted. Rule as the data show it: active = normalized growth mostly below about 0.91 (no sharp cut-off); inconclusive = no clear call, values can overlap the other calls; inactive = mostly above about 0.92. The list shows a part of the results.

Test: chemical genetic growth profiling, strain panel (AID 1159580);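 also: tested at 20 µM; growth read once vehicle control cultures reached saturation at 30 °C; 1 = growth at the plate median or of vehicle wells; lower values mean less growth of the strain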
Details: S. cerevisiae deletion strains, growth OD

Measured: normalized growth

CCOC(=O)c1oc2c(OC)c(O)cc(O)c2c(=O)c1-c1cc(OC)c(OC)c(OC)c1
inactive: locus YAL021C, strain ccr4, stronger effect = lower value 0.985 | locus YAL026C, strain drs2, stronger effect = lower value 0.974 | locus YAL030W, strain snc1, stronger effect = lower value 0.968 | locus YBL061C, strain skt5, stronger effect = lower value 0.976 | locus YBR009C, strain hhf1, stronger effect = lower value 0.972 | locus YBR023C, strain chs3, stronger effect = lower value 0.972 | locus YBR171W, strain sec66, stronger effect = lower value 0.956 | locus YBR231C, strain swc5, stronger effect = lower value 0.974 | locus YBR279W, strain paf1, stronger effect = lower value 0.987 | locus YCL011C, strain gbp2, stronger effect = lower value 0.976 | locus YCL016C, strain dcc1, stronger effect = lower value 0.977 | locus YCL061C, strain MRC1, stronger effect = lower value 0.966 | locus YCL069W, strain vba3, stronger effect = lower value 0.989 | locus YCR088W, strain abp1, stronger effect = lower value 0.972 | locus YDL005C, strain med2, stronger effect = lower value 0.993 | locus YDL040C, strain nat1, stronger effect = lower value 0.983 | locus YDR001C, strain nth1, stronger effect = lower value 0.982 | locus YDR069C, strain doa4, stronger effect = lower value 0.991 | locus YDR159W, strain sac3, stronger effect = lower value 0.973 | locus YDR195W, strain ref2 1.05 | locus YDR297W, strain sur2, stronger effect = lower value 0.979 | locus YDR334W, strain swr1, stronger effect = lower value 0.98 | locus YDR335W, strain msn5, stronger effect = lower value 0.971 | locus YDR392W, strain spt3, stronger effect = lower value 0.878 | locus YEL003W, strain gim4, stronger effect = lower value 0.978 | locus YEL037C, strain rad23, stronger effect = lower value 0.98 | locus YEL061C, strain CIN8 (second series), stronger effect = lower value 0.978 | locus YER015W, strain faa2, stronger effect = lower value 0.986 | locus YER016W, strain bim1, stronger effect = lower value 0.969 | locus YER111C, strain swi4, stronger effect = lower value 0.989 | locus YER155C, strain BEM2 (second series), stronger effect = lower value 0.947 | locus YFR010W, strain ubp6, stronger effect = lower value 0.986 | locus YGL167C, strain pmr1, stronger effect = lower value 0.957 | locus YGL173C, strain kem1, stronger effect = lower value 0.965 | locus YGL227W, strain vid30, stronger effect = lower value 0.959 | locus YGL240W, strain doc1, stronger effect = lower value 0.948 | locus YGL253W, strain hxk2, stronger effect = lower value 0.974 | locus YHR013C, strain ard1, stronger effect = lower value 1.01 | locus YHR027C, strain rpn1, stronger effect = lower value 0.985 | locus YHR142W, strain chs7, stronger effect = lower value 0.955 | locus YJL092W, strain hpr5, stronger effect = lower value 0.973 | locus YJL095W, strain BCK1 (second series), stronger effect = lower value 0.975 | locus YJL115W, strain asf1, stronger effect = lower value 0.986 | locus YJL129C, strain trk1, stronger effect = lower value 0.977 | locus YJL154C, strain vps35, stronger effect = lower value 0.984 | locus YJL164C, strain tpk1, stronger effect = lower value 0.964 | locus YJL166W, strain qcr8, stronger effect = lower value 0.975 | locus YJL187C, strain SWE1, stronger effect = lower value 0.985 | locus YKL160W, strain elf1, stronger effect = lower value 0.966 | locus YKR026C, strain gcn3, stronger effect = lower value 0.97 | locus YKR091W, strain srl3, stronger effect = lower value 0.973 | locus YLL001W, strain dnm1, stronger effect = lower value 0.98 | locus YLL026W, stronger effect = lower value 0.968 | locus YLL041C, strain sdh2, stronger effect = lower value 0.974 | locus YLR027C, strain aat2, stronger effect = lower value 0.972 | locus YLR221C, strain rsa3, stronger effect = lower value 0.972 | locus YLR258W, strain gsy2, stronger effect = lower value 0.969 | locus YLR320W, strain mms22, stronger effect = lower value 0.901 | locus YLR342W, strain FKS1, stronger effect = lower value 0.971 | locus YLR357W, strain rsc2, stronger effect = lower value 1 | locus YLR370C, strain arc18, stronger effect = lower value 0.972 | locus YLR384C, strain iki3, stronger effect = lower value 0.982 | locus YML120C, strain ndi1, stronger effect = lower value 0.973 | locus YMR058W, strain fet3, stronger effect = lower value 0.976 | locus YMR125W, strain sto1, stronger effect = lower value 0.985 | locus YMR129W, stronger effect = lower value 0.978 | locus YMR205C, strain PFK2, stronger effect = lower value 0.933 | locus YMR231W, strain pep5, stronger effect = lower value 0.997 | locus YNL071W, strain lat1, stronger effect = lower value 0.959 | locus YNL209W, strain ssb2, stronger effect = lower value 0.98 | locus YNL248C, strain rpa49, stronger effect = lower value 0.958 | locus YNL322C, strain KRE1 (second series), stronger effect = lower value 0.971 | locus YNR049C, strain mso1, stronger effect = lower value 0.974 | locus YOR001W, strain rrp6, stronger effect = lower value 0.969 | locus YOR070C, strain gyp1, stronger effect = lower value 0.973 | locus YOR080W, strain dia2, stronger effect = lower value 0.985 | locus YOR083W, strain WHI5, stronger effect = lower value 0.965 | locus YOR106W, strain vam3, stronger effect = lower value 0.975 | locus YOR265W, strain rbl2, stronger effect = lower value 0.974 | locus YOR270C, strain vph1, stronger effect = lower value 0.915 | locus YOR290C, strain snf2, stronger effect = lower value 0.959 | locus YPL051W, strain arl3, stronger effect = lower value 0.963 | locus YPL078C, strain atp4, stronger effect = lower value 0.973 | locus YPL106C, strain sse1, stronger effect = lower value 0.997 | locus YPL240C, strain hsp82, stronger effect = lower value 0.964
active: locus YDR137W, strain rgp1, stronger effect = lower value 0.799 | locus YLR262C, strain YPT6 (second series), stronger effect = lower value 0.82
